Test results: PubChem BioAssay (NCATS)
Values joined by “and” are separate entries in the source; they are usually repeats but may differ in a detail not shown here. Identical values can stand only once. Results filed as inconclusive are left out. Active and inactive are the calls of the source. Unless noted, calls come from the whole dose curve; as a rule, active = well fitted curve in the direction sought with a large enough effect; inconclusive = small, poorly fitted or top-dose-only effect, or another doubt; inactive = no such curve, though single readings can be large; an effect the other way counts as inactive or inconclusive.

Key:
[1] = Cell Viability - HepG2 (AID 433; calls by dose curve;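 note: potency is the fitted concentration of half-maximal effect; potency for ATP loss meaning cytotoxicity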); details: qHTS
In short: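 In this qHTS format, a 40 h, 37 °C compound incubation of HepG2 cells in complete medium precedes a 20 min CellTiter-Glo step at room temperature. Tamoxifen and doxorubicin serve as positive controls; Hill-equation fits yield AC50.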

[2] = Cell Viability - MRC5 (AID 434; calls by dose curve;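 note: potency is the fitted concentration of half-maximal effect; potency reflects cytotoxicity seen as loss of intracellular ATP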); details: MRC5 lung fibroblast viability, qHTS
In short: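 MRC5 normal human lung fibroblasts, 1500 cells/well, exposed to compound for 40 hr at 37 C. Cellular ATP was read by CellTiter-Glo luminescence; data normalized to DMSO and 100 uM tamoxifen, with AC50 from Hill fits.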

[3] = molecular target: Mitogen-activated protein kinase 10 (Mus musculus) (UniProt Q61831); assay: JNK3 AlphaScreen Assay (AID 530; active = well fitted curve in either direction with a large enough effect, not every such curve was filed as active;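 note: kinase came from lysate of stimulated human HepG2 cells; signal reports phosphorylation of biotinylated GST-cJun 1-79 at Ser73 with 10 µM ATP; % is set by controls: 0 for no effect and ±100 for the full control effect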); details: JNK3 lysate, c-Jun phosphorylation; series mostly up to 57.1 µM
In short: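 Pre-activated (IL-1β/TNFα) JNK3 in HepG2 lysates phosphorylates biotin-GST-cJun(1-79), 10 uM ATP; anti-phospho-cJun(Ser73) AlphaScreen read at room temperature, pH 7.6 Tris buffer. Compounds pre-incubated 15 min as titrations.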

[4] = Cell Viability - NIH 3T3 (AID 541); details: NIH 3T3 cell viability, qHTS; activity change, negative = cytotoxicity: at 92.2 µM (top of the series);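 note: plate controls were DMSO alone for no effect and tamoxifen positive control for full effect; nearly all actives have a fitted effect of over 25% in size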
In short: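 Luminescent ATP signal (CellTiter-Glo) served as the viability read-out after NIH 3T3 cells were exposed to compounds over a concentration range for 40 hr at 37 °C. Hill-equation modelling of concentration-response data gave AC50.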

[5] = Cell Viability - HUV-EC-C (AID 542); details: HUV-EC-C endothelial cell viability, qHTS; series mostly up to 92.2 µM; note: % is set by controls: 0 for no effect and ±100 for the full control effect; nearly all actives have a fitted effect of over 35% in size
In short: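 qHTS cytotoxicity: HUV-EC-C, 1000 cells/well, 5 hr settle, compound 40 hr 37 °C, CellTiter-Glo, luminescence. AC50 via Hill equation.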

[6] = Cell Viability - SH-SY5Y (AID 544); details: SH-SY5Y neuroblastoma cell viability; viability change, negative = cytotoxic: at 92.2 µM (top of the series); note: nearly all actives have a fitted effect of over 55% in size
In short: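 Luminescent ATP read-out (CellTiter-Glo) measures loss of viable SH-SY5Y neuroblastoma cells after 40 hr compound exposure at 37 °C. AC50 values derive from standard Hill modelling of qHTS concentration-response data.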

[7] = Cell Viability - Renal Proximal Tubule (AID 545); details: renal proximal tubule cells viability; at 91.7 µM (top of the series), primary cells of rat origin unless noted; note: nearly all actives have a fitted effect of over 40% in size
In short: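 In this qHTS format, normal rat kidney-derived proximal tubule cells in complete culture medium receive compound titrations, then sit 40 hours at 37 °C before luciferase-based ATP quantitation; potency is reported as AC50 from concentration-response curves.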

[8] = Cell Viability - Mesenchymal (AID 546); details: mesenchymal cells viability, qHTS; series mostly up to 91.7 µM;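 note: cells exposed to compound for 40 hours before reading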
In short: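 Human kidney mesenchymal cells from normal renal glomeruli, 1000 cells/well, rested 5 hr at 37 °C, then treated 40 hr at 37 °C in complete medium. Cellular ATP read by CellTiter-Glo luminescence; AC50 from Hill-equation fits.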

[9] = Cellular Toxicity (caspase-3) Jurkat (AID 655); details: Jurkat caspase-3 activation, luminescence, DMSO = 0%, tamoxifen = 100%; at 92.2 µM (top of the series);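 note: cells exposed to compound for 16 h at 37 °C before reading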
In short: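 qHTS in human Jurkat T-cell leukemia line: 16 hr compound treatment at 37 °C, caspase-3/7 activity measured by Caspase-Glo luminescence. AC50 derived from Hill equation.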

[10] = Cellular Toxicity (caspase-3) HUV-EC-C (AID 656); details: HUV-EC-C cells, caspase-3 activation (apoptosis), vehicle = 0, 100 µM tamoxifen = 100%; series mostly up to 92.2 µM
In short: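 Concentration-dependent caspase 3/7 induction was assessed in HUV-EC-C cells exposed for 16 hours. Data scaled between DMSO and tamoxifen (100 uM) controls.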

[11] = Cellular Toxicity (caspase-3) SHSY5Y (AID 657); details: SH-SY5Y caspase-3 activation, DMSO zero, 10 µM staurosporine = 100%; series mostly up to 91.7 µM
In short: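 Readout: caspase-cleaved peptide-aminoluciferin substrate driving luciferase light in SH-SY5Y neuroblastoma cells after 16 h treatment. Response normalized to DMSO and 10 uM staurosporine controls.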

[12] = Cellular Toxicity (caspase-3) BJ (AID 658); details: BJ fibroblasts, luminescence, normalized: DMSO 0%, staurosporine 100%; series mostly up to 91.7 µM
In short: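 BJ human foreskin fibroblasts, 1000 cells/well, treated 16 hours at 37 °C in complete medium; caspase 3/7 activity by Caspase-Glo luminescence after 1 hr at room temperature. Normalized to DMSO and 10 uM staurosporine; AC50 from Hill fits.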

[13] = Cellular Toxicity (caspase-3) MRC-5 (AID 659); details: MRC-5 cells, luminescence, normalized: DMSO 0%, 10 µM staurosporine 100%; series mostly up to 91.7 µM
In short: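 MRC-5 human normal lung fibroblasts, 1500 cells/well, treated 16 h at 37 °C in complete medium. Caspase 3/7 measured by Caspase-Glo luminescence after 1 h at room temperature. Normalized to DMSO and 10 uM staurosporine; AC50 from Hill fit.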

[14] = Cellular Toxicity (caspase-3) SK-N-SH (AID 661); details: SK-N-SH caspase-3 activation, qHTS, DMSO as zero, staurosporine as full; series mostly up to 91.7 µM
In short: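 Human neuroblastoma SK-N-SH, 1500 cells/well, 5 hr pre-incubation, then compound 16 hr, 37 °C. Caspase-Glo 3/7 reagent, 1 hr RT, luminescence. Norm. to DMSO/10 uM staurosporine; Hill-fit AC50.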

[15] = Cellular Toxicity (caspase-3) H-4-II-E (AID 663); details: H-4-II-E rat hepatoma, scaled: DMSO 0%, 100 µM tamoxifen 100%; series mostly up to 92.2 µM;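 note: cells exposed to compound for 16 hr before readout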
In short: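 Rat hepatoma H-4-II-E cells (1500/well) plated 5 hr, then exposed to compound titrations for 16 hr at 37 °C. Caspase-Glo 3/7 luminescence read after 20 min at RT; data normalized to DMSO and 100 uM tamoxifen, AC50 from Hill fits.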

[16] = Cellular Toxicity (caspase-3) N2a (AID 665); details: N2a cells, luminescence, normalized: DMSO 0%, 10 µM staurosporine 100%; at 92.2 µM (top of the series);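 note: compound exposure lasted 16 h at 37 °C before readout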
In short: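 N2a cells, 1500/well, 5 h settle at 37 °C; cpd 16 h, 37 °C; Caspase-Glo 3/7, 1 h RT; luminescence. Norm: DMSO = 0, 10 uM staurosporine = 100%. AC50, Hill fit.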

[17] = molecular target: Cytochrome P450 3A4 (Homo sapiens) (UniProt P08684); assay: qHTS Assay for Inhibitors and Substrates of Cytochrome P450 3A4 (AID 884); details: recombinant CYP3A4, Luciferin-PPXE luminescence; series mostly up to 57.1 µM; note: % is set by controls: 0 for no effect and ±100 for the full control effect; nearly all actives have a fitted effect of over 50% in size
Chain of Cytochrome P450 3A4 (Homo sapiens) (P08684 whole entry, looked up): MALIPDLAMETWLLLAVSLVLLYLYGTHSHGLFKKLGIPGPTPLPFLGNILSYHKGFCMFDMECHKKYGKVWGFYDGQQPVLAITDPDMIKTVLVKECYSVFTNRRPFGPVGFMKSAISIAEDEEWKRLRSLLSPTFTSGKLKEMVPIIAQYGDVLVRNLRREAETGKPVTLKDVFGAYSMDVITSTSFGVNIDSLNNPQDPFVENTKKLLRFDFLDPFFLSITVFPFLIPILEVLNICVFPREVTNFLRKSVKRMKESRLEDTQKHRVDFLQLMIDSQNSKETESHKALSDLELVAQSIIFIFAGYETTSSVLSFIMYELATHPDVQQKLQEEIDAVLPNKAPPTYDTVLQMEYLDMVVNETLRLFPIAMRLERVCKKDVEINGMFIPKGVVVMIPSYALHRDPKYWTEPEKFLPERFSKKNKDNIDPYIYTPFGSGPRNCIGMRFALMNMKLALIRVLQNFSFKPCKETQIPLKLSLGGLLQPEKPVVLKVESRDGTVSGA
In short: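 20 nM human CYP3A4 with 25 uM Luciferin-PPXE (at KM) in 200 mM KPO4, preincubated 10 min with compound; NADPH regeneration started a 60 min RT reaction. Luciferin detected by luminescence, normalized to 57 uM ketoconazole as full inhibition.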

[18] = qHTS Assay for Identification of Small Molecule Inducers of Hypoxia Response (AID 2120; active = well fitted curve in the direction sought with a large enough effect in the signal ratio, with a control signal flat, not every such curve was filed as active; the % refers to the signal ratio; note: 0% is about no effect); details: hypoxia response reporter cells, beta-lactamase ratio readout; series mostly up to 104 µM
In short: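 ME-180 HRE-bla cells plated in Opti-MEM/0.5% dialyzed FBS, rested 4-5 h, then dosed with compound titrations by pin tool. After 17 h at 37 degrees C, CCF4 dye loaded 2.5 h at RT; 460/530 nm ratio gave %Activity and AC50.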

[19] = qHTS assay for small molecule agonists of the antioxidant response element (ARE) signaling pathway measured by Nrf2-dependant transcriptional activity - cell viability counter screen (AID 720653; active = well fitted curve in the direction sought with a large enough effect in the repeat runs; an effect the other way counts as inactive or inconclusive; note: % is set by controls: 0 for no effect and ±100 for the full control effect); details: ARE-bla HepG2 viability, CellTiter-Glo ATP luminescence, 16 h; hits give low values
In short: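 ARE-bla HepG2 cells treated with compounds for 16 h at 37C; this counter screen measures viability as intracellular ATP by CellTiter-Glo luminescence after 30 min at room temperature.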

[20] = qHTS assay for cell viability of HEK293 cells (AID 743288); details: ATP luminescence (CellTiter-Glo), 18 h; max response: hits give low values; note: % is set by controls: 0 for no effect and ±100 for the full control effect; nearly all actives have a fitted effect of over 50% in size
In short: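 Luminescent ATP quantitation served as the viability read-out. Cells (parental HEK293, 2,000/well) received compounds after at least 5 h at 37 C and were exposed for 18 h before a 30 min room-temperature reagent step.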

Cc1ccc(O)c(C)c1
inactive: Potency [1] > 92 µM | Potency [2] > 92 µM | outcome [3] | activity change, negative = cytotoxicity [4] 3.22% | Potency [5] | Potency [6] | activity change, negative = cytotoxicity [7] -11.8% [at 91.7 µM] | outcome [8] | caspase-3 activation [9] 2.67% | outcome [10] | outcome [11] | outcome [12] | outcome [13] | outcome [14] | outcome [15] | caspase-3 activation [16] 3.54% | Potency [17] | outcome [18] | max response [19] -4.5% and -1.52% | max response [20] -1.16% and -6.96% and -11.5%

c1ccc(OP(Oc2ccccc2)Oc2ccccc2)cc1
inactive: Potency [1] > 92 µM | Potency [2] > 92 µM | outcome [3] | activity change, negative = cytotoxicity [4] 7% | Potency [5] | Potency [6] | activity change, negative = cytotoxicity [7] 1.28% | outcome [8] | caspase-3 activation [9] -1.12% | outcome [10] | outcome [11] | outcome [12] | outcome [13] | outcome [14] | outcome [15] | caspase-3 activation [16] 0.755% | Potency [17] | outcome [18] | max response [19] 3.55% and -14.3% | max response [20] -13.6% and -7.52%

CCCCOCCOP(=O)(OCCOCCCC)OCCOCCCC
inactive: Potency [1] > 92 µM | Potency [2] > 92 µM | outcome [3] | activity change, negative = cytotoxicity [4] -4.02% | Potency [5] | Potency [6] | activity change, negative = cytotoxicity [7] 5.24% [at 91.7 µM] | outcome [8] | caspase-3 activation [9] 1.12% | outcome [10] | outcome [11] | outcome [12] | outcome [13] | outcome [14] | outcome [15] | caspase-3 activation [16] -1.18% | outcome [18] | max response [19] -2.06% and 1.41% | max response [20] -5.77% and -12.8%

C1CCC2CCCCC2C1 (stereo not drawn)
inactive: Potency [1] > 92 µM | Potency [2] > 92 µM | outcome [3] | activity change, negative = cytotoxicity [4] -13.5% | Potency [5] | Potency [6] | activity change, negative = cytotoxicity [7] -9.71% | outcome [8] | caspase-3 activation [9] 1.3% | outcome [10] | outcome [11] | outcome [12] | outcome [13] | outcome [14] | outcome [15] | caspase-3 activation [16] -0.192% | Potency [17] | outcome [18] | max response [19] 2.05% | max response [20] 0.933%

C=C(C)C#N
inactive: Potency [1] > 92 µM | Potency [2] > 92 µM | outcome [3] | activity change, negative = cytotoxicity [4] -26.6% | Potency [5] | Potency [6] | activity change, negative = cytotoxicity [7] 0.281% | outcome [8] | caspase-3 activation [9] 1.57% | outcome [10] | outcome [11] | outcome [12] | outcome [13] | outcome [14] | outcome [15] | caspase-3 activation [16] -1.66% | Potency [17] | outcome [18] | max response [19] -12.2% and -0.888% | max response [20] -2.82% and -11%

C=CC(N)=O
inactive: Potency [1] > 92 µM | Potency [2] > 92 µM | outcome [3] | activity change, negative = cytotoxicity [4] 5.3% and 3.72% | Potency [5] | Potency [6] | activity change, negative = cytotoxicity [7] 6.17% and -0.476% | outcome [8] | caspase-3 activation [9] 0.421% and 0.897% | outcome [10] | outcome [11] | outcome [12] | outcome [13] | outcome [14] | outcome [15] | caspase-3 activation [16] -0.525% and -0.998% | outcome [18] | max response [19] -3.97% and 4.84% and 3.74% | max response [20] -9.64% and 2.95% and 5.31%

C=C(C)C(=O)OCC1CO1 (stereo not drawn)
inactive: Potency [1] > 92 µM | Potency [2] > 92 µM | outcome [3] | activity change, negative = cytotoxicity [4] -17.7% | Potency [5] | Potency [6] | activity change, negative = cytotoxicity [7] -4.58% | outcome [8] | caspase-3 activation [9] 1.42% | outcome [10] | outcome [11] | outcome [12] | outcome [13] | outcome [14] | outcome [15] | caspase-3 activation [16] -4.34% | Potency [17] | outcome [18] | max response [19] 1.28% | max response [20] 3.25%
